system: Plasmodium falciparum; experiment: GSK_TCMDC: Inhibition of Plasmodium falciparum Dd2 in whole red blood cells, using parasite LDH activity as an index of growth. Test compounds present at 2uM; assay type: functional

How did the Inhibition turn out when `O=C(c1cccc(-c2ccc(-c3nc4cc(C(F)(F)F)ccc4[nH]3)cc2)c1)N1CCCCC1CN1CCC(O)C1` (stereo not given) was run?
Its Inhibition is 100%.

`O=C(Nc1ccnc(-c2cccnc2)n1)c1cc(C(F)(F)F)cc(C(F)(F)F)c1` was tested. Which Inhibition did it give?
Its Inhibition is 12%.

`COc1cc(C)ccc1S(=O)(=O)N1CCCCC(c2ccc(C(F)(F)F)cc2)=N1` was tested. Which Inhibition did it give?
The Inhibition was 89%.

`Cl.c1ccc(Cn2nnnc2-c2cccc(Nc3ccnc4cc(-c5nccs5)ccc34)c2)cc1` was tested. Which Inhibition did it give?
Its Inhibition is 46%.

Which Inhibition does the source give for `CN(C(=O)Nc1ccc(F)cc1)C1CCN(CCCCCNC(=O)/C=C/c2ccc(Cl)c(Cl)c2)CC1` here?
The Inhibition was 0%.

system: HepG2; experiment: GSK_TCMDC: Percent inhibition of human HepG2 cell line. Test compounds present at 10uM.; assay type: functional

Which Inhibition does the source give for `COc1cc(C(=O)N2C(c3nccs3)C(C(=O)N(OC)C(C)c3ccccc3)CC2(CC(C)C)C(=O)OC(C)(C)C)ccc1C(C)(C)C` (stereo not given) here?
The Inhibition was 12%.

For `CC(C)(C)c1ccc(CNCCOc2ccc(Nc3nnc(-c4ccc(-c5ncc[nH]5)cc4)o3)c3ccccc23)cc1.O=C(O)C(F)(F)F`, which Inhibition is on record?
The Inhibition was 43%.

Which Inhibition does the source give for `COc1ccc(NCCCNc2ccnc3ccccc23)cc1` here?
The Inhibition was 34%.

`CCc1cn(C)c2c(N3CCCC3=O)cc(C(=O)N[C@@H](Cc3ccccc3)[C@H](O)CNC(C)(C)c3cccc(C(F)(F)F)c3)cc12` was tested. Which Inhibition did it give?
The Inhibition was 22%.

`CN1CCC(c2c[nH]c3ccc(NC(=O)Nc4ccc(-c5ccncc5)cc4Cl)cc23)CC1` was tested. Which Inhibition did it give?
Its Inhibition is 31%.

For `Cc1ccc(NC(=O)c2ccc3ncccc3c2)cc1OC1CCN(Cc2ccc(F)cc2)CC1.O=C(O)C(F)(F)F`, which Inhibition is on record?
Its Inhibition is 6%.

For `c1ccc2[nH]c(Nc3ccc(Nc4nc5ccccc5[nH]4)cc3)nc2c1`, which Inhibition is on record?
The Inhibition was 0%.

Which Inhibition does the source give for `CCCCCCN1CCCN(Cc2ccc(C(=O)Nc3cccc(CC)c3)cc2)CC1.O=C(O)C(F)(F)F` here?
Its Inhibition is 31%.

Which Inhibition does the source give for `CCc1c(CCNCC/C=C/CCNCCc2ccc(OC)c(OC)c2CC)ccc(OC)c1OC.Cl` here?
The Inhibition was 41%.

With `COCn1ncc2cc(-c3cccc(NC(=O)c4csc(NC(C)=O)n4)c3)ccc21` as the molecule, how does the Inhibition read?
The Inhibition was 0%.

`COc1cc2nc(N(C)Cc3cccc(I)c3)nc(N)c2cc1OC` was tested. Which Inhibition did it give?
Its Inhibition is 7%.

For `Cc1ccc(S(=O)(=O)NC2CCN(CCNC(=O)Nc3cc(C)nc4ccccc34)C2)cc1` (stereo not given), which Inhibition is on record?
The Inhibition was 0%.

`CCC[C@@H]([C@@H](CC1CCCCC1)C(=O)N[C@@H](CCOC(=O)NCC)C(=O)Nc1nccs1)N(O)C=O` was tested. Which Inhibition did it give?
The Inhibition was 0%.

For `O=C(Nc1cccc(CN2CCCN(Cc3ccccc3)CC2)c1)c1cc2ccccc2s1.O=C(O)C(F)(F)F`, which Inhibition is on record?
Its Inhibition is 41%.

With `O=C(NCCN1CCC(c2ccncc2)CC1)c1ccc(Nc2nccc(Nc3ccc(Oc4ccccc4)cc3)n2)cc1` as the molecule, how does the Inhibition read?
The Inhibition was 17%.

With `c1ccc(COc2ccc(COc3ccc(Cn4ccnc4)cc3)cc2)cc1` as the molecule, how does the Inhibition read?
The Inhibition was 9%.

For `FC(F)(F)c1ccc(N2CCCN(Cc3cccc(-c4ccccc4CNCc4ccc5c(c4)OCO5)c3)CC2)nc1.O=C(O)C(F)(F)F`, which Inhibition is on record?
The Inhibition was 23%.

How did the Inhibition turn out when `Br.Cc1cccc(OCCCCON2C(=N)N=C(N)NC2(C)C)c1C` was run?
Its Inhibition is 65%.

With `CC(C)NCc1ccc(-c2ccc(CN3CCCC(c4ccccc4)C3)cc2)c(C(=O)NC2Cc3ccccc3C2)c1.O=C(O)C(F)(F)F` (stereo not given) as the molecule, how does the Inhibition read?
Its Inhibition is 41%.

For `CCN(CC)CCN(Cc1ccc(-c2ccc(C(F)(F)F)cc2)cc1)C(=O)Cn1c(CCc2ccc(F)c(F)c2F)nc(=O)c2ccccc21.O=C(O)C(O)C(O)C(=O)O`, which Inhibition is on record?
Its Inhibition is 38%.

With `Cl.Nc1nc(N)c2c(ccc3c2ccn3C2CCCCC2)n1` as the molecule, how does the Inhibition read?
Its Inhibition is 67%.

Which Inhibition does the source give for `COC(=O)Nc1ccc(-c2ccc(C(=O)NC3CCN(C[C@H](O)c4ccnc5ccc(OC)cc45)CC3)cc2)c(C)c1` here?
The Inhibition was 32%.

`CN1CCN=C1c1ccc(NC(=O)Nc2ccc(C3=NCCN3C)cc2)cc1.Cl` was tested. Which Inhibition did it give?
Its Inhibition is 7%.

For `Cn1cnc2c(SCc3ccc(OCc4ccccc4)cc3)ncnc21`, which Inhibition is on record?
Its Inhibition is 1%.

How did the Inhibition turn out when `Cc1cc(N[C@@H](CC(C)C)C(=O)NCc2cccc(F)c2)nc(Nc2ccccc2)n1.O=C(O)C(F)(F)F` was run?
The Inhibition was 0%.

For `O=C(Nc1cccc(N2CCC(NCCCn3ccnc3)CC2)c1)c1cccc(C(F)(F)F)c1`, which Inhibition is on record?
The Inhibition was 8%.

How did the Inhibition turn out when `Cc1cccc2nc(-c3ccc(-c4cccc(NC(=O)COc5ccccc5C(N)=O)c4)s3)[nH]c12` was run?
The Inhibition was 80%.

Which Inhibition does the source give for `CN(C)CCOc1ccc(-c2cc(-c3ccc(Cl)c(O)c3)c(-c3ccncc3)[nH]2)cc1.Cl` here?
The Inhibition was 54%.

`Cc1cc2c(NC(=O)NC3CCN(CCc4ccccc4Cl)CC3)cccc2cn1.Cl` was tested. Which Inhibition did it give?
The Inhibition was 13%.

How did the Inhibition turn out when `O=C(O)C(F)(F)F.Oc1ccc(CCCNc2nc(NCc3cccc4ccccc34)nc(N3CCCNCC3)n2)cc1` was run?
The Inhibition was 98%.

Source: ChEMBL document CHEMBL1157539, “Thousands of chemical starting points for antimalarial lead identification” (Nature, 2010)
